Test results from PubChem BioAssay AID652141 (The Scripps Research Institute Molecular Screening Center, 2013).
The campaign covered roughly 5,600 compounds. About 4,500 (80%) were called active. No stated cut-off is given here; in the data, active means inhibition above about 10%; inactive means the rest. So high a share suggests a set chosen from earlier hits. Not all results are given here.

Experiment: inhibition of coupled GDH and TPI enzymes – biochemical, fluorescence, high throughput, artefact control for M. tuberculosis FBA inhibitor project (AID 652141)
Details: GDH-TPI coupled enzyme counterscreen, at 1 µM, active compounds read high

Structure (SMILES)	inhibition
Cn1nc(-c2ccc(Cl)cc2)c2cc(C(=O)NCc3ccco3)sc21	33.3% (active)
N#Cc1c(N2CCCCC2)nc(N)c2c(N)nc(SCC(=O)O)cc12	8.17% (inactive)
COc1ccc2nc(-c3ccccn3)ccc2c1	93.8% (active)
CN(CCNC(=O)c1cc2c(-c3ccccc3F)nn(C)c2s1)C1CCCCC1	183% (active)
CC[C@@H](C)[C@H](NC(=O)CCc1c(C)c2cc3c4c(oc3c(C)c2oc1=O)CCCC4)C(=O)O	83% (active)
CCOC(=O)NN1C(=O)c2ccccc2NC1c1cccc(O)c1 (centres undefined)	100% (active)
C#Cc1cc(N2CCN(C(=O)c3ccoc3)CC2)n2nc(-c3cccc(Cl)c3)cc2n1	73.9% (active)
Cc1ccsc1C(=O)N[C@@H](C)c1nnc2ccccn12	110% (active)
C=CCn1cc(-c2cccc(C(F)(F)F)c2)cc(C#N)c1=O	-2.28% (inactive)
Nc1ccccc1-c1nc2ccncc2[nH]1	0.69% (inactive)
COc1ccc(-c2cc(C(=O)N(C)Cc3ccccc3)c3ccccc3n2)cc1	-2.5% (inactive)
Cc1nc(COc2cc3oc(=O)cc(C)c3cc2Cl)cs1	171% (active)
CCC(=O)Nc1c(S(=O)(=O)c2ccccc2)c2nc3ccccc3nc2n1Cc1ccccc1	150% (active)
CCOC(=O)COc1nc(C)cc(C(F)(F)F)c1C#N	36.8% (active)
CC1=CC2=NC(=O)CC(C)(C(=O)N(CC(=O)NC(C)(C)C)Cc3ccccc3)N2C=C1 (centres undefined)	4.57% (inactive)
CCCNC(=O)c1c(N)n(-c2ccc(S(N)(=O)=O)cc2)c2nc3ccccc3nc12	3.87% (inactive)
Cc1cc(C)c2c(n1)nn1c(-n3ccnc3)cc(C)nc21	-4.63% (inactive)
CC(C)n1c(-c2cccs2)nc2ccccc21	68.4% (active)
CCOC(=O)Cn1c(=O)n(Cc2ccc(OC)cc2)c(=O)c2cccnc21	730% [above what the read-out allows, likely interference] (active)
CCSc1nnc(-c2cc3c(s2)-c2ccccc2CC3)o1	53.8% (active)

Structure (SMILES)	inhibition
CCCCC(NS(=O)(=O)c1ccc(C)cc1)C(=O)Oc1ccc2c3c(c(=O)oc2c1)CCC3 (centres undefined)	68.4% (active)
O=C(O)Cc1sc(-c2ccc(C(=O)O)cc2)nc1-c1ccccc1	-7.95% (inactive)
O=C(O)/C=C/c1cn(-c2ccccc2)nc1-c1cccs1	76.6% (active)
COc1cccc(NC(=O)CN(C)C(=O)/C=C/c2cc(OC)ccc2OC)c1	82.6% (active)
CCNC(=S)Nc1ccc2c(c1)c(=O)n(C)n2Cc1ccc(Cl)cc1	-3.99% (inactive)
O=C1NC(c2cccc(Cl)c2)Nc2ccccc21 (centres undefined)	84.8% (active)
CC(C)CN1CCNC(=O)C1CC(=O)N(C)CC1CCOCC1 (centres undefined)	106% (active)
COc1ccc(-c2oc3ncnc(NCCCO)c3c2-c2ccc(OC)cc2)cc1	39.6% (active)
O=C(c1cc(-c2ccc(Cl)s2)nc2ccccc12)N1CCOCC1	83% (active)
Cc1cc(S(=O)(=O)c2cc3ccc(O)c(C)c3oc2=O)ccc1F	40.8% (active)
CC(C)(C)Nc1c(-c2cccs2)nc2ccccn12	114% (active)
COCCNc1cc(-c2ccccc2)nc2cc(-c3cccc(F)c3)nn12	133% (active)
COc1cccc2[nH]c(C(=O)NCCc3ccccc3)cc12	961% [above what the read-out allows, likely interference] (active)
COCCCNC(=O)/C(C#N)=C/c1c(N2CCCCCC2)nc2ccccn2c1=O	50.5% (active)
Cc1ccc2nc(-c3ccco3)c(Cc3cccc(Cl)c3)n2c1	63.6% (active)
Cc1nn(-c2ccccc2)nc1C(=O)OCC(=O)N1CCCCC1C (centres undefined)	-3.64% (inactive)
CN(C(=O)COc1ccccc1)c1nnc(-c2ccncc2)s1	513% [above what the read-out allows, likely interference] (active)
CC(=O)N1C(=O)/C(=C2\SC(=S)N(NC(=O)c3ccc(O)cc3)C2=O)c2ccccc21	-2.52% (inactive)
CN(C(=O)c1ccccn1)c1nnc(-c2ccccn2)s1	520% [above what the read-out allows, likely interference] (active)
CCOc1c2ccc(C(=O)NCc3ccc(OC(F)(F)F)cc3)cc2nn1C	79.5% (active)

Structure (SMILES)	inhibition
COc1cc2nc(N3CCN(C(=O)[C@@H]4CCCO4)CC3)nc(N)c2cc1OC	81.7% (active)
O=C(Nc1nncs1)c1ccccc1NS(=O)(=O)c1cccs1	115% (active)
CN1C(=O)c2ccc(NC(=O)c3c(F)c(F)c(F)c(F)c3F)cc2C1=O	651% [above what the read-out allows, likely interference] (active)
COc1ccccc1NC(=O)COc1ccc(C(=O)OCC(=O)N(C(C)C)C(C)C)cc1OC	-2.75% (inactive)
Cc1nc(NCCN)c(C#N)c2c1COC(C)(C)C2	76.9% (active)
Cc1ccc(-c2nc(C#N)c(NCCCn3ccnc3)o2)cc1	34.1% (active)
COCc1cc(=O)oc2cc(NS(=O)(=O)c3ccc(C)cc3)ccc12	51.2% (active)
C=CCn1c(N)c(C(=O)OCC(C)C)c2nc3ccccc3nc21	59.2% (active)
CC(C)Cn1c(N)c(C(=O)NCc2cccs2)c2nc3ccccc3nc21	29.6% (active)
Cc1cc(NC(C)C)n2c(nc3ccccc32)c1C#N	181% (active)
Cc1cc(C)c2nc(-c3ccco3)cc(C(=O)O)c2c1	2.96% (inactive)
C=CCc1c(C)nc2cc(-c3ccccc3)[nH]n2c1=O	49.2% (active)
C[C@H]1CN([C@@H](C)CO)C(=O)c2cc(Br)cnc2O[C@H]1CN(C)S(=O)(=O)c1cccs1	2.73% (inactive)
CC(=O)c1sc2nc(SCC(=O)N3CCCCC3)[nH]c(=O)c2c1C	55.4% (active)
Cc1cccc2c1-c1sc(C(=O)NCCCN3CCc4ccccc4C3)cc1CO2	-4.07% (inactive)
Cc1ccc(-n2c(=O)c(C#N)cc3c(=O)n4ccccc4nc32)cc1C	19.5% (active)
O=C(O)c1cccnc1Sc1ncnc2sc3c(c12)CCC3	47.7% (active)
CC(=O)N1CCN(C(=O)c2cc(-c3ccc(Cl)s3)nc3ccccc23)CC1	-3.53% (inactive)
CCc1c(C)nc2cc(C)[nH]n2c1=O	41.7% (active)
